# Measurements published in PubChem BioAssay AID1259422 (The Scripps Research Institute Molecular Screening Center, 2018).
# Several values for one entry are separate records, joined by “and”; a condition that tells them apart may be missing. Equal entries are not always repeated. Hit rate of the full screen: of about 640,000 compounds, about 9,300 (1.5%) were called active. Rule as the data show it: active = inhibition above about 32%; inactive = the rest. What follows is part of a selection rich in actives, with near analogues and random picks from the rest.
# Assay: TEAD-YAP interaction inhibition, primary screen, TEAD-YAP interaction inhibitor project, luminescence, HEK-TIYL cells (AID 1259422);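 also: 0% = median of test compound wells and 100% = reference inhibitor wells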
# Settings: TEAD-Gal4/YAP UAS-luciferase luminescence, at 9.12 µM, active compounds read high
row,Structure (SMILES),inhibition
1,COc1ccccc1-n1nnnc1S(=O)(=O)Cc1ccc(Cl)cc1,48.7% (active)
2,Cc1nc2ccccn2c1CN1CCN(CC(O)COCc2ccc(Cl)cc2)CC1 (stereo not given),22.8% (inactive)
3,c1ccc2c(Nc3nc(NCCN4CCOCC4)c4ncn(-c5ccsc5)c4n3)nccc2c1,19.8% (inactive)
4,O=S(=O)(O)CCC[n+]1ccc(/C=C/c2c[nH]c3ccccc23)cc1,3.32% (inactive)
5,COc1cc(C(=O)NCc2n[nH]c(=S)n2-c2ccccc2)cc(OC)c1OC,3.36% (inactive)
6,CCOC(=O)c1c(NC(=O)CSc2nnc(CNC(=O)c3cc(OC)cc(OC)c3)n2-c2cccc(C)c2)sc2c1CCCC2,3.65% (inactive)
7,FC(F)(F)c1cccc(CNc2nc(Nc3ccc(N4CCOCC4)cc3)nc3c2ncn3-c2ccsc2)c1,-6.95% (inactive)
8,O=C(CSc1nc2ccccc2s1)NNC(=O)C1CCCO1 (stereo not given),1.6% (inactive)
9,COc1cccc(-n2cc(CN(C)C3CCC(=O)N(Cc4ccccc4F)CC3)cn2)c1 (stereo not given),8.57% (inactive)
10,O=C(CSCC(=O)N1CCCC1)Nc1nc(-c2ccc(Cl)s2)cs1,-0.25% (inactive)
11,FC(F)(F)c1cccc(Nc2ccc(Br)cn2)c1,9.99% (inactive)
12,CC1CCCC/C1=N/NC(=O)CNc1ccc(Cl)cc1Br (stereo not given),3.05% (inactive)
13,CC1(C)CC(=O)c2cc3c(N)c(C(=O)Nc4ccccc4Cl)sc3nc2C1,-21.4% (inactive)
14,COc1cccc(C2(NC(=O)CN3C(=O)NC4C3N(C)C(=O)N4C)CCCC2)c1 (stereo not given),4.87% (inactive)
15,Cc1ccc2cccc(NC(=O)c3cc4ccccc4o3)c2n1,12.1% (inactive)
16,CCOC(=O)N1CCN(C(=O)c2cc3cc4ccc(OC)cc4nc3o2)CC1,-1.56% (inactive)
17,COc1ccccc1-c1cnnc(N/N=C/c2cccc(OC)c2OCC(=O)O)n1,15% (inactive)
18,Cc1c(Cl)cccc1NC(=O)c1sc2nc3c(cc2c1N)C(=O)CCC3,41.4% (active)
19,Cn1c(=O)n(C)c2cc(/C=C3/SC(=Nc4ccc(F)cc4)NC3=O)ccc21,-33.4% (inactive)
20,NC(=O)c1ccc(N=Cc2cccc(O)c2O)cc1,-12.1% (inactive)
21,CC1CN(C(=S)c2ccc(Br)cc2)CC(C)O1 (stereo not given),6.13% (inactive)
22,CC(C)N(CCNC(=O)c1ccnc(Nc2ccc(C(F)(F)F)cc2)c1)C(C)C,-16% (inactive)
23,O=C(Oc1cc(-c2ccc(Cl)cc2)c2oc(=O)sc2c1)c1ccccc1,-3.66% (inactive)

row,Structure (SMILES),inhibition
1,Cc1ccc(-c2nn3cc(-c4ccccc4)c4c3n2CCCC4)cc1,-4.85% (inactive)
2,COc1ccc(NC(=O)C(C)Oc2cc(C)cc(C)c2)cc1 (stereo not given),15.9% (inactive)
3,Cc1cccc(Oc2ccc(NC(=O)c3cc(-c4ccccc4)nc4ccc(C)cc34)cc2)c1,-0.69% (inactive)
4,N/C(=N\OC(=O)CCCOc1ccc(Cl)cc1Cl)c1nonc1N,-6.56% (inactive)
5,COc1cccc(NC(=O)Cn2c(=O)c(C(F)(F)F)nc3ccccc32)c1,5.63% (inactive)
6,COc1cccc(C(=O)/C=C\Nc2ccc(S(=O)(=O)Nc3nc(C)cc(C)n3)cc2)c1,-30.1% (inactive) and -6.6% (inactive)
7,O=C(N/N=C/c1c(O)ccc2ccccc12)c1cc([N+](=O)[O-])cc([N+](=O)[O-])c1,3.24% (inactive)
8,COc1ccc(CCNC(=O)CSc2cn(C)c3ccccc23)cc1OC,-1.21% (inactive)
9,COc1ccc(Cl)cc1C(=O)N1CCN(c2cccc(Cl)c2)CC1,64% (active)
10,CCN1CCN(c2cc(Nc3cc(OC)c(OC)c(OC)c3)c3c4c(onc24)-c2ccccc2C3=O)CC1,5.58% (inactive)
11,Cc1cc(C(=O)N2CCN(c3cccc(Cl)c3)CC2)ccc1[N+](=O)[O-],3.11% (inactive)
12,CCOC(=O)N1CCN(C(=O)c2ccc3c(=O)n(Cc4ccccc4Cl)c(=S)[nH]c3c2)CC1,-2.49% (inactive)
13,OCCCNc1ccc2ncc(-c3ccc(N4CCOCC4)cc3)n2n1,19.8% (inactive)
14,C(/C=C/c1ccccc1)=Nc1ccc(N2CCOCC2)cc1,18.8% (inactive)
15,COc1ccccc1N1CCN(S(=O)(=O)c2ccc(F)c(C(=O)Nc3ccc(C(C)C)cc3)c2)CC1,-4.13% (inactive)
16,CCc1ccc(NC(=O)C2CCN(S(=O)(=O)c3ccc4c(c3)CCC(=O)N4)CC2)cc1,-10.1% (inactive)
17,CC(C)N(CC(=O)N1c2ccccc2CC1C)Cc1ccccc1 (stereo not given),-1.32% (inactive)
18,Cc1cc(/C=C2/C(=N)N3C=CSC3=NC2=O)c(C)n1-c1ccc(F)cc1,41.3% (active)
19,O=C(NCc1ccccn1)c1cc(=O)c2ccccc2o1,0.58% (inactive)
20,COc1ccc(-c2cn3ccc(C)cc3n2)cc1,90.6% (active)
21,Cc1ccccc1OCC(=O)Nc1ncc(Cc2cccc(Cl)c2)s1,50.4% (active)
22,CCOC(=O)c1c(-c2ccc(Br)cc2)csc1NC(=O)COC,-10.8% (inactive)
23,CC(C)(O)C#CC(O)c1cccc([N+](=O)[O-])c1 (stereo not given),-0.86% (inactive)

row,Structure (SMILES),inhibition
1,C=Cc1ccc(Cn2c(C(=O)O)c(CNCc3ccccc3OC)c3ccccc32)cc1,14.2% (inactive)
2,COc1cc(Nc2nc(Nc3cc(OC)c(OC)c(OC)c3)c3[nH]cnc3n2)cc(OC)c1OC,8.81% (inactive)
3,CCCCC(CC)CNS(=O)(=O)c1ccc2c(c1)n(C)c(=O)c(=O)n2C (stereo not given),-13.6% (inactive)
4,Cc1ccc(OCc2nn3c(Cn4cnc5ccccc54)nnc3s2)cc1,32.3% (active)
5,Cc1cccc(NC(=O)c2sc3nc4c(cc3c2N)CCC4)c1C,36.1% (active)
6,COCCNc1cc(-c2cncc(-c3ccc(F)cc3)c2)nc(C)n1,-1.76% (inactive)
7,Cc1cc(Nc2ccc(N3CCOCC3)cc2)nc(NCc2ccc3c(c2)OCO3)n1,38.4% (active)
8,Cc1noc(C)c1-c1nc(NC2CC2)c2ncn(-c3ccsc3)c2n1,41.4% (active)
9,COc1ccc(-c2cc(C(=O)Nc3sc(C)c(C)c3C#N)c3ccccc3n2)cc1OC,-0.22% (inactive)
10,Cc1cc2nn(-c3ccccc3)nc2cc1NC(=S)NC(=O)c1oc2ccccc2c1C,7.4% (inactive)
11,COc1ccc(NC(=S)Nc2ccc(OC)cc2)cc1,-17.9% (inactive)
12,COc1cccc(/C=N/NC(=O)c2cccc(NC(=O)c3ccc(F)cc3)c2)c1O,28.7% (inactive)
13,CCC/C=N/NC(=O)c1ccc(C)cc1C,-15.2% (inactive)
14,CCOc1ccc(-c2nc(-c3cccc([N+](=O)[O-])c3)no2)cc1,-19.3% (inactive)
15,CCCC1(C2CCN(C(=O)c3ccc(F)c(F)c3)CC2)NC(=O)N(CC2CCCO2)C1=O (stereo not given),-9.71% (inactive)
16,Cc1cc(C(=O)COC(=O)C(CC(C)C)NC(N)=O)c(C)n1Cc1cccs1 (stereo not given),66.1% (active)
17,O=C(CSc1nc2ccc(Br)cc2c2nc3ccccc3n12)NCc1ccccc1,0.74% (inactive)
18,COc1ccc(N2CC(O)=C(c3nc4ccccc4c(=O)[nH]3)C2=N)cc1,0.42% (inactive)
19,Cc1cc(-c2nc3cc(N)ccc3o2)ccc1Br,1.99% (inactive)
20,COC(=O)c1cnc(N(C)C2CCCCC2)c2ccccc12,6.67% (inactive)
21,Cc1ccc(CC(=O)O/N=C(\N)c2ccc(Br)cc2)cc1,-13% (inactive)
22,CN(CCC(=O)Nc1cccc(F)c1)Cc1ccccc1,2.01% (inactive)
23,CC1=C(C(=O)OCC2CCCO2)C(c2cccs2)C2=C(CC(c3cccs3)CC2=O)N1 (stereo not given),9.36% (inactive)

row,Structure (SMILES),inhibition
1,Fc1ccccc1CSc1nc(NCC2CCCO2)c2ccccc2n1 (stereo not given),0% (inactive)
2,COc1ccc(N2CCN(C(=O)COc3ccccc3OC)CC2)cc1,1.61% (inactive)
3,Cc1cnc(-c2c(C)noc2C)nc1Nc1ccc(N2CCOCC2)cc1,-11.4% (inactive)
4,COc1ccc(N2C(=O)CC(NNC(=O)c3ccccc3O)C2=O)cc1 (stereo not given),8.23% (inactive)
5,CCN1C(=O)/C(=c2\sc3nc(-c4ccccc4)nn3c2=O)c2ccccc21,-17.8% (inactive)
6,O=C(N/N=C/c1ccc([N+](=O)[O-])o1)c1cccc(F)c1,-23.7% (inactive)
7,NC1=NC(=O)/C(=C\c2ccc3ncccc3c2)S1,52.6% (active)
8,Cn1c(/C(C#N)=C\c2ccc(-c3ccc(S(N)(=O)=O)cc3)o2)nc2ccccc21,36.2% (active)
9,Cc1nc(-c2ccc(NC(=O)c3cccs3)cc2)cs1,48.2% (active)
10,COCCNC(=O)c1sc2nc(C)nc(N3CCCCC3)c2c1C,8.3% (inactive)
11,COc1cccc(/C=N/NC(=O)C(C)Nc2ccc(Br)cc2)c1O (stereo not given),23.5% (inactive)
12,COc1ccc(-n2cc(-c3ccccc3)c3c(NCCc4ccc(S(N)(=O)=O)cc4)ncnc32)cc1,9.44% (inactive)
13,COCC1CCN(C(=O)c2cc(COc3ccc4ncccc4c3)on2)C1 (stereo not given),30.8% (inactive)
14,c1ccc(N2CCN(N=C3c4ccccc4-c4ccccc43)CC2)nc1,-13.3% (inactive)
15,Nc1c(C(=O)c2ccc(Cl)cc2)sc2nc3c(cc12)CCCCCC3,-9.12% (inactive)
16,c1ccc(-c2ncn[nH]2)c(Nc2ccnc(Nc3ccc(N4CCOCC4)cc3)c2)c1,44% (active)
17,CCN1CCSc2ccc(C(=O)NCCCOC)cc21,0.64% (inactive)
18,O=C(CC(O)(C(F)(F)F)C(F)(F)F)Nc1ccc(Cl)c(Cl)c1,58.9% (active)
19,COc1ccc(/C=C2/N=C(c3cccc4ccccc34)OC2=O)c(OC)c1OC,-1.88% (inactive)
20,Cn1cc(S(=O)(=O)O)cc1-c1nc2ccccc2n1C,9.5% (inactive)
21,CCCc1c(C(=O)N[C@H]2C[C@H]3C(=O)N[C@@H](CSCc4ccccc4)C(=O)N3C2)cnn1-c1ccccc1,2.64% (inactive)
